In test [1] the test system is PRMT1 (protein arginine N-methyltransferase 1). Put plainly: PRMT1 binders on small-molecule microarrays, primary screen, biochemical, small-molecule microarray, 635 nm fluorescence (AID 1088).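 Note: binding of Prmt1 protein to compounds spotted on small-molecule microarray slides.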 The following applies: small-molecule microarray binding, higher = more signal.
Test [2] in a line: yeast growth modulation, basal conditions, primary screen, YJM789 clinical isolate, OD600, 24 h (AID 1089).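 Note: growth of clinical yeast isolate S. cerevisiae YJM 789 seeded 1000 cells per well; test concentration not given here.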 The following applies: S. cerevisiae YJM789 growth, higher = more signal, called active from +8 up or from −8 down.
Test [3] in a line: fission yeast growth modulation, primary screen, strain 972, OD600, 24 h, no modulator (AID 1090).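 Note: basal condition with compound alone and no growth modifier present; test concentration not given here.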 Conditions: S. pombe 972 growth, higher = more signal, called active from +8 up or from −8 down.
A short description of test [4]: S. cerevisiae growth modulation with rapamycin, primary screen, strain BY4716, OD600, 96 h (AID 1091). Note: test concentration not given here. Conditions: higher = more signal, called active from +8 up or from −8 down.
The target in test [5] is Torsin-1A-interacting protein 2 (Homo sapiens) (UniProt Q8NFQ8). The experiment in a line: LULL1 binders on small-molecule microarray, primary screen, cell lysate, human LULL1 lysate, 635/667 nm fluorescence (AID 1092).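 Note: probe is lysate of COS7 cells overexpressing human LULL1; score merges per-feature 667 nm fluorescence with signal-to-noise.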 The following applies: hLULL1 lysate binding, 635 nm fluorescence, higher = more signal.
Sequence of Torsin-1A-interacting protein 2 (Homo sapiens) (Q8NFQ8 whole entry, looked up): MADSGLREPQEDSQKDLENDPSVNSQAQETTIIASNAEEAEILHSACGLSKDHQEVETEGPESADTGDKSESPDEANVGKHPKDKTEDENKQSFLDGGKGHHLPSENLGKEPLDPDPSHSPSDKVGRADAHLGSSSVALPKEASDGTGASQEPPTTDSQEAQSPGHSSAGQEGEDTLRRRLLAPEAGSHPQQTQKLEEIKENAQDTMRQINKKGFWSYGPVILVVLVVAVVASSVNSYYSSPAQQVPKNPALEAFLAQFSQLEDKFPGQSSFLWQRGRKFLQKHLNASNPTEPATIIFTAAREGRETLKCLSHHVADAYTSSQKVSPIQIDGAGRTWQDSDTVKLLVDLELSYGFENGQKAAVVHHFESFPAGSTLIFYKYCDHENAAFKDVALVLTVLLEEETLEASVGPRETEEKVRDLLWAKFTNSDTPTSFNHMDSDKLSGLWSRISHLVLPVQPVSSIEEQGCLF
A short description of test [6]: E. coli growth modulation, two-sided OD650, primary screen, E. coli filamentation project, strain DRC41, 24 h (AID 1093).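 Note: MC1000 strain lacking acrAB efflux and sulA so SOS filamentation is blocked; test concentration not given here.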 Conditions: OD650, 24 h, higher = more signal, called active from +8 up or from −8 down.
Test [7] can be described thus: small-molecule microarray binders of probe aLefty2, primary screen, biochemical, biotinylated probe, 635/667 nm fluorescence (AID 1094).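 Note: score merges spot fluorescence near 667 nm with spot signal-to-noise ratio.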 Conditions: higher = more signal.
The test system of test [8] is Noggin (protein binding on small-molecule microarray). The experiment in a line: Noggin binders on small-molecule microarray, primary screen, biochemical, 635/667 nm fluorescence (AID 1095).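 Note: score merges 667 nm feature fluorescence with signal to noise over triplicate slides.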 The following applies: 635 nm fluorescence, higher = more signal.
The target of test [9] is Neurogenic locus notch homolog protein 3 (Homo sapiens) (UniProt Q9UM47). Put plainly: NOTCH3 binders on small-molecule microarray, primary screen, biochemical, 635/667 nm fluorescence (AID 1096). The following applies: NOTCH3 binding, 635 nm fluorescence, higher = more signal.
Sequence of Neurogenic locus notch homolog protein 3 (Homo sapiens) (Q9UM47 whole entry, looked up): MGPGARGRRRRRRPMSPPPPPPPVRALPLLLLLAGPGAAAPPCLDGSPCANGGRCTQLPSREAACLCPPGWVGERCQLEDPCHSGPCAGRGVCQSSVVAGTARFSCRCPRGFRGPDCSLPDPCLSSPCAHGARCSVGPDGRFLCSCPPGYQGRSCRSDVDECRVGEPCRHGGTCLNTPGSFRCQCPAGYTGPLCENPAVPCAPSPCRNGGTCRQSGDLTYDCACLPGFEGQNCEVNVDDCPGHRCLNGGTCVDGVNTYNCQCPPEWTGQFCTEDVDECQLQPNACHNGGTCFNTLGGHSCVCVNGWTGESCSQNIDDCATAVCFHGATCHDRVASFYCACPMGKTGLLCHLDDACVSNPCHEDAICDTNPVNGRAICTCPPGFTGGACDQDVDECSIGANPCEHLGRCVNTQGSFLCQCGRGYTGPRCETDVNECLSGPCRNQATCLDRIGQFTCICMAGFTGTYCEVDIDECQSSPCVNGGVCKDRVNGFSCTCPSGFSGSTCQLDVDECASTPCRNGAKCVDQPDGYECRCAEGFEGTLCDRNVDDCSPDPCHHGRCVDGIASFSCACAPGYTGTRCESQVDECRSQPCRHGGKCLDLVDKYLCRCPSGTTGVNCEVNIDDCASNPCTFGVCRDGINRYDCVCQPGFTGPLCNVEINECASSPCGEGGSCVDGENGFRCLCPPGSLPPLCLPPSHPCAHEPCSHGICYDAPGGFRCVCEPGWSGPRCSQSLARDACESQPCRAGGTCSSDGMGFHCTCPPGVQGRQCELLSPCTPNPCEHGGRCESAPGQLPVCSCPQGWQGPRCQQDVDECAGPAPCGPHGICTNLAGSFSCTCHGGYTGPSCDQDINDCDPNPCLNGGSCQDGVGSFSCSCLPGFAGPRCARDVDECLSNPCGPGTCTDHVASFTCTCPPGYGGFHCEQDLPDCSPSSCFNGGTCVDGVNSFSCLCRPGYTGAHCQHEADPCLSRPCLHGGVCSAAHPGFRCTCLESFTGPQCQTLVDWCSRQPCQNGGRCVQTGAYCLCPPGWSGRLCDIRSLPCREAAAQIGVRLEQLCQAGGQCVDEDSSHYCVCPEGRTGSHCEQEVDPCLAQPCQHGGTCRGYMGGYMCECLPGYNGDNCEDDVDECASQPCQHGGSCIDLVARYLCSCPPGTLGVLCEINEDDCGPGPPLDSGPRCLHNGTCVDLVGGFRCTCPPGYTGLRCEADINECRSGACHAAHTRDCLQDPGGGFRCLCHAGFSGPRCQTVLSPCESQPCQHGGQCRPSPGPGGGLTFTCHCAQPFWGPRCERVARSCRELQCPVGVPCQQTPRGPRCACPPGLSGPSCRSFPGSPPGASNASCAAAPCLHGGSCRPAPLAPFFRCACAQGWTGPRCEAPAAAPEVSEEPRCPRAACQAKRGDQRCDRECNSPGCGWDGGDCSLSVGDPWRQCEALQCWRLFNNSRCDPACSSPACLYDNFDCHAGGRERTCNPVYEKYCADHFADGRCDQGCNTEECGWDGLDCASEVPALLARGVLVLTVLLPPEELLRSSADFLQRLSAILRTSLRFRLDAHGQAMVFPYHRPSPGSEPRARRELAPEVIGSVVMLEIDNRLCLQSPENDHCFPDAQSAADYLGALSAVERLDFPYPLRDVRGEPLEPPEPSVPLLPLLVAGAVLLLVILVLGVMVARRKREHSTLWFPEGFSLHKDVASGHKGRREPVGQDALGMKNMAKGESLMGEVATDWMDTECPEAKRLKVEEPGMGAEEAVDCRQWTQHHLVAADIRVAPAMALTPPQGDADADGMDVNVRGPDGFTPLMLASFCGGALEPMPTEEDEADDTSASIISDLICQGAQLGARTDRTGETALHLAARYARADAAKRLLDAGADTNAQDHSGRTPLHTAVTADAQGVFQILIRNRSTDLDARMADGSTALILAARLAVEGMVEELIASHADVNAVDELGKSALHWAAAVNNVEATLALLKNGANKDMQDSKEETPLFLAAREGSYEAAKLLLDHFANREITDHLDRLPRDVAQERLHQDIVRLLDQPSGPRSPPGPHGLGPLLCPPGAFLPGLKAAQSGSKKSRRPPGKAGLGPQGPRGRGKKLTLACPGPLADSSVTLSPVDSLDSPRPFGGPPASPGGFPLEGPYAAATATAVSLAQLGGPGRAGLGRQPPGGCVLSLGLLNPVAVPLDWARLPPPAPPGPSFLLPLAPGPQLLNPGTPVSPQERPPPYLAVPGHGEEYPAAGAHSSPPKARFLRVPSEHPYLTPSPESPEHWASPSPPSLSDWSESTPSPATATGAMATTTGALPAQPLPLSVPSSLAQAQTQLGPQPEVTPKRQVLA
Test [10] can be described thus: small-molecule microarray binders of probe aEGFR, primary screen, biochemical, biotinylated probe, 635/667 nm fluorescence (AID 1097).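 Note: probe is a biotinylated anti-EGFR antibody binding compounds printed on slides; score combines fluorescence near 667 nm and signal to noise of each spot.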 Conditions: higher = more signal.
In test [11] the test system is Plasmodium falciparum Sir2 (PF13_0152, Sir2A). The experiment in a line: pfSir2 binders on small-molecule microarrays, primary screen, biochemical, small-molecule microarray, 635 nm fluorescence (AID 1098).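 Note: score merges spot fluorescence intensity with its signal-to-noise ratio.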 The following applies: small-molecule microarray binding, fluorescence 635 nm; higher = more signal.
The nature of test [12]: small-molecule microarray binders of probe aDKK1, primary screen, biochemical, biotinylated probe, 635/667 nm fluorescence (AID 1099).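 Note: score merges 667nm spot fluorescence with signal to noise across triplicate slides; reference of the scale not given here.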 The following applies: higher = more signal.
Test [13] can be described thus: small-molecule microarray binders of probe aCHRDL2, primary screen, biochemical, biotinylated probe, 635/667 nm fluorescence (AID 1100). The following applies: higher = more signal.
Test [14] in a line: splicing luciferase reporter signal modulators, primary screen, spliceosome inhibition project, cell-based, HEK293, splice +/- reporter (AID 1101).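 Note: HEK293 cells carrying a splicing-competent luciferase reporter gene; test concentration not given here.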 The following applies: luminescence, 24 h, higher = more signal, called active from +8 up or from −8 down. A general note: A reporter such as luciferase makes a cellular process visible.
The target in test [15] is Fibroblast growth factor 10 (Homo sapiens) (UniProt O15520). Put plainly: FGF10 binders on small-molecule microarrays, primary screen, biochemical, small-molecule microarray, 635 nm fluorescence (AID 1102). The following applies: FGF10 binding, fluorescence 635 nm, higher = more signal.
Sequence of Fibroblast growth factor 10 (Homo sapiens) (O15520 whole entry, looked up): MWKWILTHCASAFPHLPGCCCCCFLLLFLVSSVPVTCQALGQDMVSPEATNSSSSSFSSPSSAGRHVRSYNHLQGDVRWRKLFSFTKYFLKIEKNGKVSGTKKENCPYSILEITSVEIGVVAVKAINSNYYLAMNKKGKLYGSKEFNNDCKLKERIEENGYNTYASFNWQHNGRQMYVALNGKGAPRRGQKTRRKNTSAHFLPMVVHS
For test [16], the system named is glycogen synthase kinase-3 (GSK3A per assay name; protocol says GSK3B). Put plainly: GSK3 binders on small-molecule microarrays, primary screen, biochemical, small-molecule microarray, 635 nm fluorescence, GSK3A (AID 1103). Note: the record names both GSK3A and GSK3B. The following applies: small-molecule microarray binding, fluorescence 635 nm; higher = more signal.
The target of test [17] is Epidermal growth factor receptor (Homo sapiens) (UniProt P00533). The experiment in a line: EGFR binders on small-molecule microarrays, primary screen, biochemical, small-molecule microarray, 635 nm fluorescence (AID 1104).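 Note: score merges 667 nm emission intensity with spot signal to noise over triplicate slides.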 Conditions: EGFR binding, higher = more signal.
Sequence of Epidermal growth factor receptor (Homo sapiens) (P00533 whole entry, looked up): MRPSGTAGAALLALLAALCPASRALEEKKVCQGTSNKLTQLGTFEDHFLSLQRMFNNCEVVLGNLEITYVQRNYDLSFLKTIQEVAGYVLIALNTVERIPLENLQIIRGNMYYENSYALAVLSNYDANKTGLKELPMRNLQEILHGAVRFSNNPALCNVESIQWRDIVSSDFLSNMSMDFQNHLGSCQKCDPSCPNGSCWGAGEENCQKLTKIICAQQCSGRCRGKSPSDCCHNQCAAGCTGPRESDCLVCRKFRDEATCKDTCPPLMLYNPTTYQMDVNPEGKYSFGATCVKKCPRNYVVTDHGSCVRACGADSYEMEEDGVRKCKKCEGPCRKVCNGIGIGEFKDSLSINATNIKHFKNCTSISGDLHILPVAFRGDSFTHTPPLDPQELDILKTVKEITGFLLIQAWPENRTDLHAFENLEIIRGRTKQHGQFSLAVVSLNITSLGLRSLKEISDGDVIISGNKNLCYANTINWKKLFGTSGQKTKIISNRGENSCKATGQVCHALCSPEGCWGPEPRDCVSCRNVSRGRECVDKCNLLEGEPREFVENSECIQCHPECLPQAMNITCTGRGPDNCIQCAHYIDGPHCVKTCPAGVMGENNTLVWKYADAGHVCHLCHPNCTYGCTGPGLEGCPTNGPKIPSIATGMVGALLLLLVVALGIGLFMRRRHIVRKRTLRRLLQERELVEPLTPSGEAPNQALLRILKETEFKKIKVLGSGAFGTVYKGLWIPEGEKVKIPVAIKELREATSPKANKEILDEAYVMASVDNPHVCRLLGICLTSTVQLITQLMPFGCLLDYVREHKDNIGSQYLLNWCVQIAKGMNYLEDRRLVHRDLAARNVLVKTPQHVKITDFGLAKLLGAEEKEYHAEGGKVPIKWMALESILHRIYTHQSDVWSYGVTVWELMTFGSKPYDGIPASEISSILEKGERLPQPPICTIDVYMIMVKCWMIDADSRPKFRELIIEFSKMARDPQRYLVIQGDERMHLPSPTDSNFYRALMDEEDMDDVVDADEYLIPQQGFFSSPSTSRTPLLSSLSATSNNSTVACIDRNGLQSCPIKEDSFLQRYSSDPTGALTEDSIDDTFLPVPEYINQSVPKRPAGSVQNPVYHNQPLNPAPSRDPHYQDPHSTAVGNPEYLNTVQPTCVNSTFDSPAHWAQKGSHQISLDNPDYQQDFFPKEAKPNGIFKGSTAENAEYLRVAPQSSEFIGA
Test [18] has as its target Follistatin-related protein 3 (Homo sapiens) (UniProt O95633). Put plainly: FSTL3 binders on small-molecule microarrays, primary screen, biochemical, small-molecule microarray, 635 nm fluorescence (AID 1105).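 Note: score merges emission near 667 nm and signal to noise per printed spot across three slides.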 Conditions: FSTL3 binding, higher = more signal.
Test [19] deals with Dickkopf-related protein 1 (Homo sapiens) (UniProt O94907). The experiment in a line: DKK1 binders on small-molecule microarrays, primary screen, biochemical, small-molecule microarray, 635 nm fluorescence scan (AID 1106).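 Note: score merges emission near 667 nm with signal to noise over three replicate slides.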 The following applies: DKK1 binding, higher = more signal.
Sequence of Dickkopf-related protein 1 (Homo sapiens) (O94907 whole entry, looked up): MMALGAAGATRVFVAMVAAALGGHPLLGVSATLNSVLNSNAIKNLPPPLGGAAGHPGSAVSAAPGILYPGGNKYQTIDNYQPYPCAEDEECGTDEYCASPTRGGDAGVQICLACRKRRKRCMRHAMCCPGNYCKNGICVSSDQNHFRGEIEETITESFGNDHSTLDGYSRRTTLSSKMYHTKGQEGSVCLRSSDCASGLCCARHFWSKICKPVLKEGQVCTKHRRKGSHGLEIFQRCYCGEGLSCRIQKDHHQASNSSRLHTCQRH
Test [20] deals with Inhibin beta A chain (activin A). Put plainly: INHBA (activin A) binders on microarrays, primary screen, biochemical, small-molecule microarray, 635 nm fluorescence scan (AID 1107).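 Note: mouse activin A protein probed at 4.33 µg/mL on printed slides; score merges bound-protein fluorescence near 667 nm with spot signal-to-noise.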 The following applies: small-molecule microarray binding, higher = more signal.

Calls of active or inactive are those of the source.

The values below come from PubChem BioAssay.

Sequence of Follistatin-related protein 3 (Homo sapiens) (O95633 whole entry, looked up): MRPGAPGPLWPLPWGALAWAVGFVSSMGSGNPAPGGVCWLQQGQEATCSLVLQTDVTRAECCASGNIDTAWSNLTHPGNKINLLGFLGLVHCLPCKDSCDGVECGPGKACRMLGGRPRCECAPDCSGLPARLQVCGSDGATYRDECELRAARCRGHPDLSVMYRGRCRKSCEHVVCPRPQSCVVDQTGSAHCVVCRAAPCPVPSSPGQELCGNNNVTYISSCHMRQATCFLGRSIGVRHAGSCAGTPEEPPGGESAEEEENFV

Regarding `O=c1cccc(-c2cccc(Cl)c2)o1`, the composite z-score is 0.0485 in test [1]; 0.0149 in [5]; -0.0927 in test [7]; -0.162 in test [8]; 0.136 in test [9]; -0.0304 in test [10]. Further, the composite z-score in test [11] was determined as 0.261; in test [12], 0.177; in test [13], 0.114; in test [15] it was 0.227; in test [16], 0.415; in [17] it was 0.167. In addition, the composite z-score was 0.149 in test [18], -0.0521 in test [19] and 0.338 in test [20]. For the same molecule, the z-score in [2] is -3.86 (inactive); in test [3] it was -4.41 (inactive); in [4] it was 5.45 (inactive); in test [6], 0.658 (inactive); in [14], 0.269 (inactive).
With `C=CCN1C(=O)[C@@]2(O[C@@H](CCn3cc([C@H](O)c4ccccc4)nn3)[C@H]([Si](C)(C)c3ccc(OC)cc3)[C@H]2C)c2ccccc21`, the composite z-score in test [1] was 1.55; in test [5] it was 1.02; in test [7], -0.0507; in test [8], 0.442; in test [9], 1.16; in test [10], -0.094. Besides, the composite z-score in test [11] was 1.52; in [12], -0.0203; in [13], 0.0047; in [15], 0.756; in [16], 0.658; in test [17], 0.32. The composite z-score was 1.19 in test [18], 0.694 in test [19] and 0.0239 in [20]. The z-score is -0.78 (inactive) in test [2]; -0.0638 (inactive) in test [3]; 0.307 (inactive) in [4]; 1.1 (inactive) in test [6]; -0.56 (inactive) in test [14].
Regarding `C=CC[C@@]1(C(=O)O)N=C(c2ccc(OCCCO)cc2)O[C@@H]1c1ccccc1`, the composite z-score in test [1] is 1.11; in test [5], 3.22; in test [7], -0.166; in test [8], -0.0356; in test [9] it was -0.645; in test [10], -0.315. For the same molecule, the composite z-score in [11] was 1.96; in [12], -0.2; in test [13], 0.584; in [15], -0.21; in test [16], 1.06; in [17] it was -1.9. For the same molecule, the results for the composite z-score in test [18], in test [19] and in test [20] were -1.15, -0.659 and -0.361, respectively. Moreover, the z-score in test [2] is 0.639 (inactive); in [3], -2.39 (inactive); in test [4] it was -0.203 (inactive); in test [6] it was 0.572 (inactive); in [14], -0.701 (inactive).
On to `C=CCOC(=O)[C@H]1[C@@H]2C(=O)O[C@@H](c3ccccc3)[C@@H](c3ccccc3)N2[C@@H](c2ccc(OCCOC(=O)[C@H]3C[C@H]4C(=O)N[C@@H](CCCC[N+](C)(C)C)C(=O)N4[C@H]3c3cccc(OCCO)c3)cc2)[C@]12C(=O)Nc1ccc(I)cc12`, for which the composite z-score in [1] was 1.29; in test [5] it was 0.7; in test [7], -0.166; in test [8], 0.673; in test [9], 0.456; in test [10] it was 0.002. Also, the composite z-score in test [11] was 1.1; in test [12], -0.179; in test [13], -0.0243; in test [15], 0.809; in test [16], 0.701; in test [17] it was 0.335. Besides, the composite z-score is 0.376 in test [18], 0.763 in test [19] and 0.111 in [20]. Further, the z-score was 1.11 (inactive) in [2]; 2.23 (inactive) in [3]; 4.75 (inactive) in test [4]; 0.396 (inactive) in [6]; 0.997 (inactive) in test [14].
`CCOC(=O)C[C@H]1[C@H](OC(=O)c2ccccc2-c2ccccc2)[C@@H](NC(=O)CC(C)C)c2cc(OCCCO)ccc2N1C(=O)c1ccc2ccccc2n1`: the composite z-score in [1] is 0.0508; in test [5], 1.19; in test [7] it was -0.158; in test [8], 0.219; in test [9] it was -0.0063; in test [10], 0.0111. The composite z-score is 0.74 in test [11]; -0.0242 in [12]; -0.187 in [13]; 0.513 in test [15]; 0.561 in test [16]; 0.159 in test [17]. The composite z-score in test [18] was determined as 0.368; in test [19] it was 0.45; in test [20], 1.08. Further, the z-score in [2] was -0.0014 (inactive); in test [3], -0.0812 (inactive); in test [4], 0.116 (inactive); in test [6], -0.64 (inactive); in test [14], -0.263 (inactive).
